Structures are written as SMILES. Values joined by “and” are separate entries in the source; they are usually repeats but may differ in a detail not shown here. Equal entries are not always repeated. Records with an inconclusive call do not appear. Some structures have more than one record in an assay (separate samples or runs), and their calls can disagree. Active and inactive are the calls of the source. Unless noted, calls come from the whole dose curve; as a rule, active = well fitted curve in the direction sought with a large enough effect in the repeat runs; inconclusive = weak or mixed curves; inactive = no such curve, though single readings can be large; an effect the other way counts as inactive or inconclusive.

The nature of experiment [1]: Caspase-3/7 induction in CHO-K1 cells by small molecules, qHTS assay (AID 1346980). Note: nearly all actives have a fitted effect of over 15% in size. The procedure, abridged:
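Wild-type CHO-K1 cells exposed to compounds for 17hr at 37 C, 5% CO2. Caspase-3/7 activity then measured by Caspase-Glo 3/7 luminescence after 30min at room temperature.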

The nature of experiment [2]: Caspase-3/7 induction in HepG2 cells by small molecules, qHTS cell viability counter screen (AID 1346981). Note: series mostly up to about 92 µM; nearly all actives have a fitted effect of over 30% in size. In a few lines: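 Viability determined by CellTiter-Fluor fluorescence in HepG2 wells also used for the luminescent Caspase-Glo 3/7 read. Compounds were present for 16 hr at 37 C, 5% CO2 before reagent addition.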
Background: In qHTS, concentration-response curves come from the screen itself.

For experiment [3], the target named is Nuclear receptor subfamily 1 group I member 2 (Homo sapiens) (UniProt O75469). The experiment can be described thus: Human pregnane X receptor (PXR) small molecule agonists, qHTS assay (AID 1346982). Note: nearly all actives have a fitted effect of over 35% in size. Note: potency is the fitted concentration of half-maximal effect. The procedure, abridged: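 Compound-induced hPXR transactivation of a CYP3A4 luciferase reporter was scored in HepG2 PXR-Luc cells over 24 hr at 37 C, 5% CO2, by luminescence.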
Sequence of Nuclear receptor subfamily 1 group I member 2 (Homo sapiens) (O75469 whole entry, looked up): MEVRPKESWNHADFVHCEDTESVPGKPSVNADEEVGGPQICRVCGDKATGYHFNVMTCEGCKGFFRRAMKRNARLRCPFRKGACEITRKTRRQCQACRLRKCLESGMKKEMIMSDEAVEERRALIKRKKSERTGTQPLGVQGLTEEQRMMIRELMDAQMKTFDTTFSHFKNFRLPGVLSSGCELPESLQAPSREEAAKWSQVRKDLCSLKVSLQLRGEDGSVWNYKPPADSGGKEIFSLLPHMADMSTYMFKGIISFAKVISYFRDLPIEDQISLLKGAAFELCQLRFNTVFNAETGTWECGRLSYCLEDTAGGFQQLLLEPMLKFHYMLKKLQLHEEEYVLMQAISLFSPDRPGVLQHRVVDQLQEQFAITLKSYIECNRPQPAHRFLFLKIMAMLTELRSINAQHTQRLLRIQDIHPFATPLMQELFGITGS

The target of experiment [4] is Acetylcholinesterase (Homo sapiens) (UniProt P22303). Nature of the experiment: Acetylcholinesterase (AChE) small molecule antagonists: colormetric cell-based qHTS assay (AID 1347395; calls by dose curve; note: nearly all actives have a fitted effect of over 30% in size; note: potency is the fitted concentration of half-maximal effect). The procedure, abridged:
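Homogeneous whole-cell format. SH-SY5Y cells seeded overnight, dosed with compound (30 min, 37 C, 5% CO2), then given DTNB/acetylthiocholine cocktail for 90 min at 37 C; colorimetric signal.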

Experiment [5] shares this target. Nature of the experiment: Acetylcholinesterase (AChE) small molecule antagonists: enzyme-based qHTS assay (AID 1347397; calls by dose curve; note: nearly all actives have a fitted effect of over 55% in size). The settings on record: Potency: AChE enzyme activity inhibition. The procedure, abridged:
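Recombinant human AChE (50 mU/mL) preincubated with compound 30 min at room temperature; acetylthiocholine plus DTNB then added, and thiocholine formation read colorimetrically after 10 min at room temperature. DMSO served as vehicle control.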

The target is the same in experiment [6]. Nature of the experiment: Acetylcholinesterase (AChE) small molecule antagonists: fluorescence cell-based qHTS assay (AID 1347398; calls by dose curve; note: nearly all actives have a fitted effect of over 50% in size; note: potency is the fitted concentration of half-maximal effect). The settings on record: Potency: AChE activity. In a few lines: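 SH-SY5Y cells (2000/well), attached overnight, incubated with compound 30 min at 37 C. Acetylthiocholine plus Thiolite Green then added for 40 min at room temperature. Thiocholine fluorescence (Ex/Em 490/520 nm) reports cellular AChE activity.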

Experiment [7] shares this target. The experiment can be described thus: Acetylcholinesterase (AChE) small molecule antagonists: enzyme-based qHTS assay with human liver microsomes (AID 1347399; calls by dose curve; note: nearly all actives have a fitted effect of over 60% in size). The settings on record: Potency: qHTS inhibition. The procedure, abridged:
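Recombinant human AChE (50 mU/mL in the enzyme mix) and human liver microsomes (0.25 mg/mL final) were preincubated with compound and NADPH (0.25 mg/mL final) for 30 min at 37 C. Acetylthiocholine/DTNB was then added; thiocholine was read colorimetrically after 10 min at room temperature.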

In experiment [8] the target is Cytochrome P450 2D6 (Homo sapiens) (UniProt P10635). Nature of the experiment: Cytochrome P450 Family 2 Subfamily D Member 6 (CYP2D6) small molecule antagonists: luciferase reporter qHTS assay (AID 1671196). Note: nearly all actives have a fitted effect of over 50% in size. Note: potency is the fitted concentration of half-maximal effect. The procedure, abridged:
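Each well received CYP2D6 with its proluciferin substrate and chemical, sat 10 min, then got NADPH regeneration solution for 1 h at room temperature. Luminescence in RLU served as the activity measure.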

The target of experiment [9] is Cytochrome P450 2C19 (Homo sapiens) (UniProt P33261). Nature of the experiment: Cytochrome P450 Family 2 Subfamily C Member 19 (CYP2C19) small molecule antagonists: luciferase reporter qHTS assay (AID 1671197). Note: nearly all actives have a fitted effect of over 65% in size. Note: potency is the fitted concentration of half-maximal effect. The procedure, abridged:
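Enzyme-substrate mix with proluciferin substrate (P450-Glo CYP2C19 system) preincubated with compounds 10 min at room temperature; NADPH regeneration solution added, 37C for 1 h; detection reagent stops reaction, luminescence read after 20 min. Ketoconazole positive control.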

Experiment [10] concerns the target Cytochrome P450 2C9 (Homo sapiens) (UniProt P11712). The experiment can be described thus: Cytochrome P450 Family 2 Subfamily C Member 9 (CYP2C9) small molecule antagonists: luciferase reporter qHTS assay (AID 1671198). Note: nearly all actives have a fitted effect of over 50% in size. Note: potency is the fitted concentration of half-maximal effect. The procedure, abridged:
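P450-Glo proluciferin substrate with CYP2C9 enzyme; 10 min RT preincubation, then NADPH regeneration 1 h at 37C; luciferin detection reagent 20 min RT, luminescence in relative luminescence units.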
In general terms: Reporter assays use an easily measured gene product as a stand-in for the process of interest.

Experiment [11] addresses Cytochrome P450 1A2 (Homo sapiens) (UniProt P05177). Nature of the experiment: Cytochrome P450 Family 1 Subfamily A Member 2 (CYP1A2) small molecule antagonists: luciferase reporter qHTS assay (AID 1671199). Note: nearly all actives have a fitted effect of over 50% in size. Note: potency is the fitted concentration of half-maximal effect. The procedure, abridged:
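Enzymatic CYP1A2 assay, human, luminescent: 10 min compound–enzyme–substrate preincubation, 1 h NADPH-dependent turnover, 20 min detection step, room temperature throughout. Reduced light indicates lower CYP1A2 activity.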

The target of experiment [12] is Voltage-gated inwardly rectifying potassium channel KCNH2 (Homo sapiens) (UniProt Q12809). Nature of the experiment: Human Ether-a-go-go-Related Gene (hERG) channel small molecule antagonists: fluorescence cell-based qHTS assay (AID 1671200). Note: nearly all actives have a fitted effect of over 50% in size. Note: potency is the fitted concentration of half-maximal effect. The procedure, abridged: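 Thallium served as the potassium surrogate; its influx into dye-loaded U2OS cells carrying the channel was measured by fluorescence over 2 min.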
Sequence of Voltage-gated inwardly rectifying potassium channel KCNH2 (Homo sapiens) (Q12809 whole entry, looked up): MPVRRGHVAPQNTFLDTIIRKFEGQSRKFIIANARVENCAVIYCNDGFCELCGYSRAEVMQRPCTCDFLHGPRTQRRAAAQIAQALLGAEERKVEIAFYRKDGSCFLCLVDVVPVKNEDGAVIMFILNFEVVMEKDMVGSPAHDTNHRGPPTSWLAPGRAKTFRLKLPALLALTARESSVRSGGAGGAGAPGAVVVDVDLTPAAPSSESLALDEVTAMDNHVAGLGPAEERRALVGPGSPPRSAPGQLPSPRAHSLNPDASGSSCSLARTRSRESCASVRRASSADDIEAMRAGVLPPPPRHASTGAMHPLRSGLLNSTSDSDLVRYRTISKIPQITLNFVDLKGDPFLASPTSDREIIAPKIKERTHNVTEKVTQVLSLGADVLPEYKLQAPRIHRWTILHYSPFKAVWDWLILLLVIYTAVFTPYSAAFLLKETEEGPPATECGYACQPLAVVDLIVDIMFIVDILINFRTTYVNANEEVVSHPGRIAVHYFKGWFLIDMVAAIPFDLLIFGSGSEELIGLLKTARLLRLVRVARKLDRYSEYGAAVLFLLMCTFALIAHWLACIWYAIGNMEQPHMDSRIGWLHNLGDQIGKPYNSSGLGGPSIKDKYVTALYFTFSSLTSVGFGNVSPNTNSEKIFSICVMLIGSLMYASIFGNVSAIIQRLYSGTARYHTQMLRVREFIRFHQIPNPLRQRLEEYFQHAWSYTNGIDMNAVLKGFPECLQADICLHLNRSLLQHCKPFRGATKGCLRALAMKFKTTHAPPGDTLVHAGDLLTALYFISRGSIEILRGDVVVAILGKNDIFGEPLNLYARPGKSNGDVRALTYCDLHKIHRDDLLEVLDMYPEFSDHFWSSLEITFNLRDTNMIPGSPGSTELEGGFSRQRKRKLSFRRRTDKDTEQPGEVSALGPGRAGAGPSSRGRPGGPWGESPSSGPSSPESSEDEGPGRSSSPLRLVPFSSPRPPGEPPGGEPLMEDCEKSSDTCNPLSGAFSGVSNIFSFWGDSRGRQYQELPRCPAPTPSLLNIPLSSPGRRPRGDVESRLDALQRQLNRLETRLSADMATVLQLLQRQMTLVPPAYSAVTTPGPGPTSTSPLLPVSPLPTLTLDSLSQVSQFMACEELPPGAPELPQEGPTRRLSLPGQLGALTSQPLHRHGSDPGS
On the technique in general: Block of hERG is tested as a sign of cardiac risk.

For experiment [13], the target named is Cytochrome P450 3A4 (Homo sapiens) (UniProt P08684). The experiment can be described thus: Cytochrome P450 Family 3 Subfamily A Member 4 (CYP3A4) small molecule antagonists: luciferase reporter qHTS assay (AID 1671201). The procedure, abridged:
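Relative luminescence units after 20 min with luciferin detection reagent served as read-out. Beforehand, CYP3A4 turned over a proluciferin substrate for 1 h at room temperature with NADPH regeneration, following 10 min compound preincubation.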

Sequence of Acetylcholinesterase (Homo sapiens) (P22303 whole entry, looked up): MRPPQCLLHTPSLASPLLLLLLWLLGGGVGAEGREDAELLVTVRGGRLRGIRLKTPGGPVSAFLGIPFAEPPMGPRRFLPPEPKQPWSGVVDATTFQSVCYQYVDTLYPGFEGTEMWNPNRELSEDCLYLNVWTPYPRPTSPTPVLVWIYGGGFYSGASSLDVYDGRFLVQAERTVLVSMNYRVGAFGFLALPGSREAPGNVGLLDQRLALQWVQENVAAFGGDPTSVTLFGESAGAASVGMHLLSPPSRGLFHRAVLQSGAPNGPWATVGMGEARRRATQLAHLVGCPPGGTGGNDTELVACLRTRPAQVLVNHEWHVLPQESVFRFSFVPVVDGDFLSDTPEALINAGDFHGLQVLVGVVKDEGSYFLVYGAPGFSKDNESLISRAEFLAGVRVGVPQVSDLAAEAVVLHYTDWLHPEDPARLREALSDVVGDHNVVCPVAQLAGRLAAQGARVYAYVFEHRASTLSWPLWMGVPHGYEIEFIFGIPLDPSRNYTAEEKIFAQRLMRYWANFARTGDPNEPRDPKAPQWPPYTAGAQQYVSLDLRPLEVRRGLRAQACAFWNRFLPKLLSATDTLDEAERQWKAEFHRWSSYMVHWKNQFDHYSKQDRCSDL
Sequence of Cytochrome P450 1A2 (Homo sapiens) (P05177 whole entry, looked up): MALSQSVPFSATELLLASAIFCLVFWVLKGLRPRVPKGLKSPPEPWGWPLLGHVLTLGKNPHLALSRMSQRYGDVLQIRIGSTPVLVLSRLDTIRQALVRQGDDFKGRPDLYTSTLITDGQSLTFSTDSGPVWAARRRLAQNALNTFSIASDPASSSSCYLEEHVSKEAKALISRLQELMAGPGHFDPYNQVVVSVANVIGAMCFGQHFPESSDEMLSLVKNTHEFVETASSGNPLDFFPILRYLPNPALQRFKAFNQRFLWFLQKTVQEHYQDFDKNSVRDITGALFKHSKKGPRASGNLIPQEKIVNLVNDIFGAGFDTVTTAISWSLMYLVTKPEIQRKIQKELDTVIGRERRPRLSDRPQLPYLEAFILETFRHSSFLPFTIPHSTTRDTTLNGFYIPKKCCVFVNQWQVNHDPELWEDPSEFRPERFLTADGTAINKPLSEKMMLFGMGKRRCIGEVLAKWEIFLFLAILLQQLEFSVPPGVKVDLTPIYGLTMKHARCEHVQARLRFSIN
Sequence of Cytochrome P450 2C19 (Homo sapiens) (P33261 whole entry, looked up): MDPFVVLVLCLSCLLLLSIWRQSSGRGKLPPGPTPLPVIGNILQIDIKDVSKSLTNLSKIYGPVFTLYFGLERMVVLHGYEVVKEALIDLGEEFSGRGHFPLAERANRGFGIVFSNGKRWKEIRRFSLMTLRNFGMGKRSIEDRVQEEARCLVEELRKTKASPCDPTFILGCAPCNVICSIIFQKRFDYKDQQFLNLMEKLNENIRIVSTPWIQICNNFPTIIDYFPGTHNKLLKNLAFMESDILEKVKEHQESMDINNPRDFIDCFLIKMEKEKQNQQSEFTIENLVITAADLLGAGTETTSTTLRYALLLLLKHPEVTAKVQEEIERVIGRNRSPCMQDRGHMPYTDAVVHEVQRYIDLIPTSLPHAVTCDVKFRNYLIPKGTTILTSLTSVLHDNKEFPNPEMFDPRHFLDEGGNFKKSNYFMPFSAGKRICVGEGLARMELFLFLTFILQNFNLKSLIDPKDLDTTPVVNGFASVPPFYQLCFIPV
Sequence of Cytochrome P450 3A4 (Homo sapiens) (P08684 whole entry, looked up): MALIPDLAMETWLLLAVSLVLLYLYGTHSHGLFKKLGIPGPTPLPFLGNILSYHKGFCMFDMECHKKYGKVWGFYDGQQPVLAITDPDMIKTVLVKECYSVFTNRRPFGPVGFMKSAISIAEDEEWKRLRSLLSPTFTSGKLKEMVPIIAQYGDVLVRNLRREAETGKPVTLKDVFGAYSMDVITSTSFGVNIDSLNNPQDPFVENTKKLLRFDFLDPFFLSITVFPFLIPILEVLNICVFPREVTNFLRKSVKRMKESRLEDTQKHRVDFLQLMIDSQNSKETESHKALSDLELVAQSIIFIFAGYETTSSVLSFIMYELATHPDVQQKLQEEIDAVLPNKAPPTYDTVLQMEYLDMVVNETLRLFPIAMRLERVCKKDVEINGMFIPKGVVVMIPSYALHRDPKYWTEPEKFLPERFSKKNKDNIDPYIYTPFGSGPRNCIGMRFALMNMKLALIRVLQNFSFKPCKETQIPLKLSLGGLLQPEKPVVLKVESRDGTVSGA
Sequence of Cytochrome P450 2C9 (Homo sapiens) (P11712 whole entry, looked up): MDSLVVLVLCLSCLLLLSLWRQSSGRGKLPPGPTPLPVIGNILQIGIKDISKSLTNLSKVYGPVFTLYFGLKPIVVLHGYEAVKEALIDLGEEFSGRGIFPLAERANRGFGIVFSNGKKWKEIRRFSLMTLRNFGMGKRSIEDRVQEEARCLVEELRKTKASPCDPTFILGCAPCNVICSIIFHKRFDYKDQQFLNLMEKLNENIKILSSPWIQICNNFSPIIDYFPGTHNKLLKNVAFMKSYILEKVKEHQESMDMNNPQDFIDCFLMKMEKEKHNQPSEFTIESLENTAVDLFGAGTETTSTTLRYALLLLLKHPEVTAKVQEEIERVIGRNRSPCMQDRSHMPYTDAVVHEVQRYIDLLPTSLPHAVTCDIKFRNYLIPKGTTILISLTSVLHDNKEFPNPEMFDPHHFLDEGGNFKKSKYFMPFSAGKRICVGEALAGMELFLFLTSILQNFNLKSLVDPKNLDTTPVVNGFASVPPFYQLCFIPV
Sequence of Cytochrome P450 2D6 (Homo sapiens) (P10635 whole entry, looked up): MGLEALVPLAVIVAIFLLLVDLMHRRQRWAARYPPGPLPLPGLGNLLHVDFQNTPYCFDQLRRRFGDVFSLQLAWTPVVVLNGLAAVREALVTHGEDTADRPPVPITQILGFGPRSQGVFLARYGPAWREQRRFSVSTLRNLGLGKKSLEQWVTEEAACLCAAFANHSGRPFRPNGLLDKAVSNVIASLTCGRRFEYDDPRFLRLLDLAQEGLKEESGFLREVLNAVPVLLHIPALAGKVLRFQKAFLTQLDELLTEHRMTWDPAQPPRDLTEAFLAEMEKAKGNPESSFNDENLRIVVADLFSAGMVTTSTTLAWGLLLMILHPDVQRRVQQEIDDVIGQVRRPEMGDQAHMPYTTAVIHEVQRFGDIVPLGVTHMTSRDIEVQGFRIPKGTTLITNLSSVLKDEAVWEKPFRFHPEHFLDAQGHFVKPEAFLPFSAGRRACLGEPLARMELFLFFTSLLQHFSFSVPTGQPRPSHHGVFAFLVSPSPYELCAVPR

`Clc1cccc(Cl)c1Cl`: in experiment [1], the call was inactive. Also, the Potency entry in [2], in experiment [3], in experiment [4], in experiment [5], in [6] and in [7] was “inactive” in each case. Besides, the Potency result in experiment [8], in [10], in experiment [11], in experiment [12] and in experiment [13] was “inactive” in each case. Also, the Potency in experiment [9] was 35.2 µM (active) and inactive.

For the compound `CC(C)C1(C)N=C(c2nc3ccccc3cc2C(=O)O)NC1=O` (centres undefined), the result in [1] was inactive. For the same compound, the Potency entry in experiment [2], in experiment [3], in experiment [4], in experiment [5], in [6] and in [7] was “inactive” in each case. Also, the Potency result in experiment [8], in [9], in experiment [10], in experiment [11], in [12] and in experiment [13] was “inactive” each time.

For `CC(C)OC(=O)Nc1cccc(Cl)c1`, the outcome in [1] was inactive. The Potency entry in [2], in [4], in [5], in experiment [6], in [7] and in experiment [8] was “inactive” throughout. Further, the Potency entry in [12] and in [13] was “inactive” in each case. In addition, the Potency in [3] was 38 µM (active) and 48.6 µM (active); in experiment [9], 24.8 µM (active) and 31.7 µM (active); in experiment [10] it was 55.6 µM (active) and 71 µM (active); in [11], 9.89 µM (active) and 8.94 µM (active).

For the compound `CC(Oc1ccc(Cl)cc1Cl)C(=O)O` (centres undefined), in experiment [1], the result was inactive. Besides, the Potency result in [2], in [3], in experiment [4], in experiment [5], in [6] and in experiment [7] was “inactive” each time. Also, the Potency entry in experiment [8], in experiment [11], in experiment [12] and in experiment [13] was “inactive” in each case. The Potency in experiment [9] was 35.7 µM (active); in experiment [10] it was 35.7 µM (active) and 71 µM (active).

Regarding `O=[N+]([O-])c1ccc(Oc2ccc(Cl)cc2Cl)cc1`, in [1], the compound was called inactive. Moreover, the Potency entry in [2], in [5], in [6], in experiment [7] and in [13] was “inactive” each time. In addition, the Potency was 54.8 µM (active) and inactive in experiment [3]; 63.6 µM (active) and inactive in [4]; 22.6 µM (active) in experiment [8]; 5.67 µM (active) and 5.64 µM (active) in experiment [9]; 28.4 µM (active) and 31.7 µM (active) in experiment [10]; 31.9 µM (active) and 22.4 µM (active) in [11]. The Potency in experiment [12] was 19.5 µM (active).

Turning to `CCN(CC)CCO`, in [1], the call was inactive. In addition, the Potency result in experiment [2], in experiment [3], in [4], in [5], in [6] and in experiment [7] was “inactive” each time. In addition, the Potency result in [8], in [9], in experiment [10], in experiment [12] and in [13] was “inactive” throughout. Further, in [11], the Potency entry was “inactive and 31.7 µM (active)”.

With `[N-]=[N+]=[N-]`, in experiment [1], the call was inactive. Further, the Potency result in experiment [2], in experiment [3], in experiment [4], in experiment [5], in experiment [6] and in [7] was “inactive” throughout. The Potency result in [12] and in experiment [13] was “inactive” throughout. The Potency in [8] was 38.6 µM (active) and inactive; in experiment [9], 24.4 µM (active) and 50.2 µM (active); in [10], 38.6 µM (active) and 35.6 µM (active); in [11], 43.3 µM (active) and inactive.

Regarding `CC(C#N)CCC#N` (centres undefined), the outcome in experiment [1] was inactive. Moreover, the Potency result in [2], in experiment [3], in experiment [4], in experiment [5], in experiment [7] and in [8] was “inactive” throughout. Also, the Potency result in [9], in experiment [10], in experiment [11], in experiment [12] and in [13] was “inactive” in each case. Besides, in experiment [6], the Potency is 35.2 µM (active) and inactive.

Values taken from PubChem BioAssay (Tox21).
